Data published in publication PMC11006913.

Each sequence was assayed against T1, VENTX (Homo sapiens, UniProt O95231 78-163, R121Q) (assay: PBM; 200 nM protein, PBS). Conditions: dsDNA, one strand shown.
T1 sequence: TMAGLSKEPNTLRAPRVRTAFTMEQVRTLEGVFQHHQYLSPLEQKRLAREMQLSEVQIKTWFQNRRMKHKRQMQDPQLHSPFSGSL

Row | Sequence | binding signal
1 | ATGATATG | 9.57 upbm affinity estimate (log intensity, higher = more binding, comparable within an allelic series)
2 | AATGTATC | 9.76 upbm affinity estimate (log intensity, higher = more binding, comparable within an allelic series)
3 | CCCCCTGC | 8.15 upbm affinity estimate (log intensity, higher = more binding, comparable within an allelic series)
4 | CCTCGTTA | 10.3 upbm affinity estimate (log intensity, higher = more binding, comparable within an allelic series)
5 | GCCGCAGC | 8.08 upbm affinity estimate (log intensity, higher = more binding, comparable within an allelic series)
6 | GGCGGAAC | 8.14 upbm affinity estimate (log intensity, higher = more binding, comparable within an allelic series)
7 | CACGGGGG | 7.84 upbm affinity estimate (log intensity, higher = more binding, comparable within an allelic series)
8 | CGATTACC | 10.2 upbm affinity estimate (log intensity, higher = more binding, comparable within an allelic series)
9 | AATGATAC | 9.95 upbm affinity estimate (log intensity, higher = more binding, comparable within an allelic series)
10 | GCGCGCCC | 8.19 upbm affinity estimate (log intensity, higher = more binding, comparable within an allelic series)
11 | CCGGGAGG | 8.1 upbm affinity estimate (log intensity, higher = more binding, comparable within an allelic series)
12 | CCCCATGC | 8.07 upbm affinity estimate (log intensity, higher = more binding, comparable within an allelic series)
13 | GGCACCAC | 8.11 upbm affinity estimate (log intensity, higher = more binding, comparable within an allelic series)
14 | CGGAGGGA | 8.11 upbm affinity estimate (log intensity, higher = more binding, comparable within an allelic series)
15 | ACGCATTA | 10.4 upbm affinity estimate (log intensity, higher = more binding, comparable within an allelic series)
16 | AGAGGGGC | 8.19 upbm affinity estimate (log intensity, higher = more binding, comparable within an allelic series)
17 | GGGGTACC | 8.08 upbm affinity estimate (log intensity, higher = more binding, comparable within an allelic series)
18 | GCCATTAA | 11.8 upbm affinity estimate (log intensity, higher = more binding, comparable within an allelic series)
19 | CGATTAAA | 10.7 upbm affinity estimate (log intensity, higher = more binding, comparable within an allelic series)
20 | CTGGGACC | 8.08 upbm affinity estimate (log intensity, higher = more binding, comparable within an allelic series)

Row | Sequence | binding signal
21 | CCGTCCGC | 7.99 upbm affinity estimate (log intensity, higher = more binding, comparable within an allelic series)
22 | CCCGGACG | 7.96 upbm affinity estimate (log intensity, higher = more binding, comparable within an allelic series)
23 | ACTCGTTA | 9.91 upbm affinity estimate (log intensity, higher = more binding, comparable within an allelic series)
24 | CGAGCGAC | 8.03 upbm affinity estimate (log intensity, higher = more binding, comparable within an allelic series)
25 | CCCCTCCC | 8.02 upbm affinity estimate (log intensity, higher = more binding, comparable within an allelic series)
26 | GCTTGGCC | 7.86 upbm affinity estimate (log intensity, higher = more binding, comparable within an allelic series)
27 | GGGAGGAC | 8.23 upbm affinity estimate (log intensity, higher = more binding, comparable within an allelic series)
28 | CCCCTCGG | 8.03 upbm affinity estimate (log intensity, higher = more binding, comparable within an allelic series)
29 | AAATCTAC | 9.32 upbm affinity estimate (log intensity, higher = more binding, comparable within an allelic series)
30 | AGTTAATG | 11.5 upbm affinity estimate (log intensity, higher = more binding, comparable within an allelic series)
31 | GCCAGGGC | 7.76 upbm affinity estimate (log intensity, higher = more binding, comparable within an allelic series)
32 | CGGGCACG | 7.97 upbm affinity estimate (log intensity, higher = more binding, comparable within an allelic series)
33 | GACCCAGC | 8.18 upbm affinity estimate (log intensity, higher = more binding, comparable within an allelic series)
34 | CCAGGGCC | 8.11 upbm affinity estimate (log intensity, higher = more binding, comparable within an allelic series)
35 | CCCCCTGA | 7.9 upbm affinity estimate (log intensity, higher = more binding, comparable within an allelic series)
36 | CTCCCGAG | 8.03 upbm affinity estimate (log intensity, higher = more binding, comparable within an allelic series)
37 | CCATTAAC | 12.1 upbm affinity estimate (log intensity, higher = more binding, comparable within an allelic series)
38 | CCCTTCCG | 8.08 upbm affinity estimate (log intensity, higher = more binding, comparable within an allelic series)
39 | CAAGGCCC | 7.94 upbm affinity estimate (log intensity, higher = more binding, comparable within an allelic series)
40 | CTAATGGA | 11.7 upbm affinity estimate (log intensity, higher = more binding, comparable within an allelic series)
